According to PubChem BioAssay AID504332 (National Center for Advancing Translational Sciences (NCATS), 2011):
The whole screen tested about 350,000 compounds, of which about 31,000 (8.9%) were called active. Inconclusive results (about 15%) are left out. Shown is part of a subset that was picked to be rich in actives. Unmarked numbers belong to inactive results. Calls come from the whole dose curve; as a rule, active = well fitted inhibition curve with a large enough effect; inconclusive = small, poorly fitted or top-dose-only effect; inactive = no such curve, though single readings can be large or run the other way.

What follows are compounds tested against Histone-lysine N-methyltransferase EHMT2 (Homo sapiens) (UniProt Q96KQ7) (assay: qHTS Assay for Inhibitors of Histone Lysine Methyltransferase G9a). Settings: G9a H3K9 monomethylation, AlphaScreen, 2 h; series mostly up to 59 µM; activity, negative = inhibition: at the top concentration.
Outline: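 Compounds were preincubated with 20 nM G9a for 15 min, after which biotinylated H3K9 peptide (500 nM) and SAM (20 uM) started a 2 h room-temperature reaction. Monomethylated product was quantified by antibody-based AlphaScreen chemiluminescence.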
% is set by controls: 0 for no effect and ±100 for the full control effect; potency is the fitted concentration of half-maximal effect.
Note: nearly all actives have a fitted effect of over 75% in size.

Histone-lysine N-methyltransferase EHMT2 (Homo sapiens), sequence (Q96KQ7 913-1193 limits assumed): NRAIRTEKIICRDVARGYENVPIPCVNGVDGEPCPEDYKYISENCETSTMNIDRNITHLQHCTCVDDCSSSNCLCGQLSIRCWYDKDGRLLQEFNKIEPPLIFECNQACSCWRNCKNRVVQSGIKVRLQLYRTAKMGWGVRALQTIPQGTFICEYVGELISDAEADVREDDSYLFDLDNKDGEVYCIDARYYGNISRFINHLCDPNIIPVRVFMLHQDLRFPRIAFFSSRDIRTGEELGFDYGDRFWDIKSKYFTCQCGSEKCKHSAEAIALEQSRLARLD

Row | SMILES | Potency | activity, negative = inhibition
1 | Cc1cccc(COc2ccccc2/C=N/Nc2ccc([N+](=O)[O-])cc2)c1 | 2.51 µM (active) | –
2 | CCc1ccc(-c2nc(SCC(=O)NC3CCCC3)n[nH]2)cc1 | – | 32.1% [at 102 µM]
3 | CCOc1ccc(N2CC(c3nc4ccccc4n3CCOc3ccc(OC)cc3)CC2=O)cc1 (stereo not drawn) | – | -48.9%
4 | CCOC(=O)c1c(S(=O)(=O)N2CCC(C(=O)NCc3ccccc3OC)CC2)c(C)n(C)c1C | – | -3.21%
5 | COc1ccc(-c2csc(NC3OC(=O)c4ccccc43)n2)cc1 (stereo not drawn) | – | 0.895%
6 | COc1ccc(CC(=O)NC2CCSc3ccccc32)cc1OC (stereo not drawn) | – | -4.72% [at 102 µM]
7 | COc1ccc(OCCC(=O)c2ccc(OC)cc2)cc1 | – | -34.9% [at 102 µM]
8 | Cc1ccn2c(=O)nc(SCC(=O)NCc3ccc(F)cc3)nc2c1 | – | -25% [at 102 µM]
9 | COc1cccc(NC(=O)CN(C)C(=O)c2ccccc2CCc2ccccc2)c1 | – | 3.17% [at 12.7 µM]
10 | O=C(CSc1ccc(-c2ccco2)nn1)NCc1ccc2c(c1)OCO2 | 31.6 µM (active) | –
11 | O=C(COC(=O)c1cnccn1)Nc1ccc(Cl)cc1C(F)(F)F | – | -3.19% [at 0.501 µM]
12 | COCC1CCN(C(=O)C2CCC(=O)N(CC3CCCCC3)C2)CC1 (stereo not drawn) | – | 77.4% [at 102 µM]
13 | COc1ccc(Cl)cc1NC(=O)CSc1nc2ccccc2c2nc(-c3ccccc3)nn12 | – | -3.83%
14 | Cc1ccc(Cl)cc1NC(=O)/C(C#N)=C\c1cn(Cc2ccc(F)cc2)c2ccccc12 | – | 13.7%
15 | COc1cc(NC(=O)c2noc3c2CSc2ccccc2-3)cc(OC)c1OC | 1.78 µM (active) | –
16 | O=C(Nc1cccc(Cl)c1N1CCOCC1)c1ccc2c(c1)OCCO2 | – | -12% [at 102 µM]
17 | CCc1ccc(Nc2nn3c(=O)c4cc5c(cc4nc3s2)OCO5)cc1 | – | -48.5%
18 | Cc1cccc(C)c1NC(=O)CNC(=O)c1c(C)nn(-c2ccccc2)c1C | – | 1.23% [at 102 µM]
19 | CCOc1cc2[nH]c(=S)n(CCCN3CCCC3=O)c(=O)c2cc1OCC | – | -45.8% [at 12.7 µM]
20 | Cc1ccc(C(=O)OCC(=O)NCc2cc(C)c(O)c(C)c2)cc1S(=O)(=O)N1CCCCC1 | – | 5%
21 | O=C(Nc1ccc2c(c1)OCO2)c1ccc(N2C(=O)c3ccccc3C2=O)cc1 | – | 7.92% [at 102 µM]
22 | COc1ccc(-c2csc(-c3c(N)c(C(=O)c4ccc(OC)c(OC)c4)n4ccccc34)n2)cc1 | – | 1.87%
23 | COc1ccc(C(C)NC(=O)C2CCCC2)cc1 (stereo not drawn) | – | 49.3% [at 102 µM]
24 | CC(=O)c1c(-c2ccccc2)c2ccccc2[nH]c1=O | – | -27.3% [at 102 µM]

Row | SMILES | Potency | activity, negative = inhibition
25 | Cc1ccc(-c2cnc(NC(=O)CCC(=O)N(C)Cc3ccccc3)n2C)cc1 | – | -4.41% [at 12.7 µM]
26 | O=C(Cc1ccccc1)NNC1CC(=O)N(c2ccc(Br)cc2)C1=O (stereo not drawn) | – | 17.2%
27 | Cn1nnnc1SCCCNCc1ccc(Cl)cc1 | – | 0.182%
28 | N#C/C(=C\c1ccccc1F)c1nc2ccccc2c(=O)[nH]1 | – | -20%
29 | O=C1/C(=C/c2coc3ccc(O)cc3c2=O)SC(=S)N1c1ccccc1 | – | -31.3% [at 12.7 µM]
30 | COc1ccc(S(=O)(=O)N2CCCC2CNC(=O)C(=O)NC2CC2)cc1 (stereo not drawn) | – | 4.18% [at 0.501 µM]
31 | CCN(C(=O)COC(=O)c1c(C)nn(-c2ccccc2)c1Cl)c1c(N)n(Cc2ccccc2)c(=O)[nH]c1=O | – | -45.7% [at 102 µM]
32 | COC(=O)CN1C(=O)CSc2ccc(S(=O)(=O)Nc3cc(C)ccc3C)cc21 | – | -6.35%
33 | COc1cc(NC(=O)CCn2nc(C)cc2C)cc(OC)c1OC | – | 7.03%
34 | COc1ccc(N(Cc2cc3ccc(C)cc3[nH]c2=O)S(=O)(=O)c2ccccc2)cc1 | – | 13.9% [at 102 µM]
35 | Cc1ccc(Cl)cc1NC(=O)NC1COc2ccccc2C1 (stereo not drawn) | – | 0.91%
36 | CCCCn1c(=O)c2oc3ccccc3c2n(CC(=O)Nc2ccccc2OC)c1=O | – | 6.86%
37 | CCc1ccc(NC(=O)Cn2c(=O)n(CCC(=O)NCc3ccc4c(c3)OCO4)c(=O)c3ccccc32)cc1 | – | -1.55%
38 | CCOc1ccc(C(=O)CCN2CCOCC2)cc1 | 39.8 µM (active) | –
39 | C=CCNC(=S)NNC(=O)COc1c(Cl)cc(Cl)cc1Cl | 8.91 µM (active) | –
40 | COc1ccc(NC(=O)CSc2nnc(C3CC3)n2C)cc1S(=O)(=O)N1CCCCC1 | – | -4.19%
41 | Cc1ccc2nc(N3C(=O)C(O)=C(C(=O)c4ccco4)C3c3cccc(O)c3)sc2c1 (stereo not drawn) | 31.6 µM (active) | –
42 | COc1ccc(CCNc2ncnc3c2nnn3Cc2ccccc2)cc1 | – | 5.34% [at 102 µM]
43 | O=C(NCCCc1ccccc1)c1cc(COc2c(F)cccc2F)on1 | – | 178% [at 102 µM]
44 | CCOC(=O)N1CCN(C(=O)c2n[nH]c(=O)c3ccccc23)CC1 | – | 8.06% [at 12.7 µM]
45 | COc1ccc(OCC(=O)Nc2cc(C)c(Cl)cc2OC)c([N+](=O)[O-])c1 | – | -4.05%
46 | COc1ccccc1CN1CCN(Cc2cc(OC)c(OC)cc2OC)CC1 | 8.91 µM (active) | –
47 | COc1cc(NC(=O)CSC(=S)N2CCCC2)c(OC)cc1Cl | – | 13.5% [at 2.33 µM]
48 | O=C(NCC(c1ccc(Cl)cc1)N1CCOCC1)c1ccccc1F (stereo not drawn) | – | 0.409%

Row | SMILES | Potency | activity, negative = inhibition
49 | COc1ccc(Cl)cc1S(=O)(=O)N1CCC(c2ccncc2)CC1 | – | 6.73%
50 | Cc1ccc(/C=N/NC(=O)CN2CCN(Cc3ccccc3)CC2)s1 | – | 14.1% [at 102 µM]
51 | C=CC(=O)c1ccc2ccccc2c1 | 1.26 µM (active) | –
52 | Cn1c(-c2sccc2OCc2cccc(C(F)(F)F)c2)n[nH]c1=S | 4.47 µM (active) | –
53 | O=C(NCCC1=CCCCC1)c1ccc2c(c1)N(Cc1ccccc1F)C(=O)c1ccccc1S2(=O)=O | – | -2.68%
54 | COc1ccc(OC)c2[nH]c(=O)c(CCNC(=O)C(C)(C)C)cc12 | – | -0.81% [at 102 µM]
55 | COc1ccc(S(=O)(=O)NCc2cccn2Cc2cccc(C)c2)cc1Cl | – | -4.35%
56 | CCc1ccc(CN(Cc2ccco2)C(=O)c2ccccc2Cl)cc1 | – | 27.6%
57 | Cc1cc(C)c2nc(SCC(=O)N(C)C3CCS(=O)(=O)C3)cc(C)c2c1 (stereo not drawn) | 44.7 µM (active) | –
58 | O=c1n(Cc2cccc(C(F)(F)F)c2)c2ccccc2c2nc(-c3ccccc3)nn12 | – | 6.25%
59 | O=C(NCCc1ccccc1)c1cnc2sc(N3CCCC3)nn2c1=O | – | 13.7%
60 | CN(CC(=O)Nc1ccc(Cl)cc1)CC(=O)Nc1cccc2ccccc12 | – | -44.6% [at 12.7 µM]
61 | COc1cc(/C=C2/C(=O)NN(c3ccc(F)cc3)C2=O)cc([N+](=O)[O-])c1O | 39.8 µM (active) | –
62 | O=C(/C=C/c1ccco1)Nc1cccc(-c2nc3ccccc3[nH]2)c1 | 25.1 µM (active) | –
63 | CCn1c(=N)n(CC(=O)c2cccc(OC)c2)c2ccccc21 | 44.7 µM (active) | –
64 | COCCn1c(C)cc(C(=O)COC(=O)CNC(=O)c2ccco2)c1C | – | 26.7%
65 | N/C(=N\OC(=O)N1c2ccccc2Sc2ccccc21)c1ccc(Br)cc1 | 50.1 µM (active) | –
66 | CC1CN(C(=O)N2CCC(C(=O)NCc3ccco3)CC2)c2cc(Cl)ccc2O1 (stereo not drawn) | – | -27.9%
67 | COc1ccccc1C(=O)NCCC(=O)NN1C(=O)NC2(CCCCC2)C1=O | 50.1 µM (active) | –
68 | CC(NC(=O)c1ccc(N2CCNCC2)c([N+](=O)[O-])c1)C12CC3CC(CC(C3)C1)C2 (stereo not drawn) | – | -0.814%
69 | CCNC(=O)c1cccc(NC(=O)C2CC(=O)N(CCc3ccccc3)C2)c1 (stereo not drawn) | – | 8.14% [at 0.501 µM]
70 | COCCNC(=O)C(c1ccc(C)o1)N(Cc1ccccc1)C(=O)Cn1nnc2ccccc21 (stereo not drawn) | – | 9.42%
71 | CCOC(=O)c1cnc2c(C)cc(Cl)cc2c1NCCc1ccc(OC)c(OC)c1 | – | 0.754%
72 | CC(C)Oc1ccc(/C=C(\NC(=O)/C=C/c2ccco2)C(=O)NCCc2nc3ccccc3[nH]2)cc1 | 39.8 µM (active) | –

Row | SMILES | Potency | activity, negative = inhibition
73 | CCOC(=O)c1nc(-c2ccc3c(c2)OCO3)[nH]c1C | – | -9.21%
74 | Cc1nc2nc(SCC(=O)NC3CCC(C)CC3)nn2c(C)c1Cc1ccccc1Cl (stereo not drawn) | – | -39.2%
75 | COc1ccc(-c2nc(SCC(=O)N3CCCC3)n[nH]2)cc1 | – | 21.1% [at 102 µM]
76 | CC1CCCCN1CC(=O)NCc1ccc2c(c1)OCO2 (stereo not drawn) | – | 8.12% [at 12.7 µM]
77 | CCn1cc(C(=O)NCCc2ccccc2)c(=O)c2cc(S(=O)(=O)N3CCCCCC3)ccc21 | – | -10.9%
78 | CC(=O)c1sc(NC(=O)C2=NN(c3ccccc3)C(=O)CC2)nc1C | 25.1 µM (active) | –
79 | CCCOc1ccc(/C(O)=C2/C(=O)C(=O)N(CCN(C)C)C2c2ccc(OC)c(OC)c2)cc1 (stereo not drawn) | 10 µM (active) | –
80 | c1ccc2cc(CCCc3cc4ccccc4cn3)ncc2c1 | – | 5.78% [at 0.501 µM]
81 | O=C(CN1CCSCC1)N/N=C/c1ccc(F)cc1 | 8.91 µM (active) | –
82 | Cc1ccc(Cl)c(OCC(=O)N(C)CC(=O)Nc2ccc(N3CCOCC3)cc2)c1 | – | 10.6% [at 0.501 µM]
83 | Cc1nnc(SCC(=O)NC2CCCC2)s1 | – | -22.1%
84 | COc1ccc(Cl)cc1NC(=O)CN(C)C(=O)c1ccc2n[nH]nc2c1 | – | 15.9% [at 12.7 µM]
85 | Cc1c(NC(=O)Nc2ccccc2)cccc1[N+](=O)[O-] | – | 15.3% [at 102 µM]
86 | CC1CCCN(c2cc3c(cc2F)c(=O)c(S(=O)(=O)c2cccc(Cl)c2)cn3Cc2ccccc2)C1 (stereo not drawn) | – | 2.11%
87 | O=C(NC(=S)Nc1ccc(Cl)c(C(=O)O)c1)c1cncc(Br)c1 | 44.7 µM (active) | –
88 | CCOc1ccccc1NC(=O)c1ccc2c(c1)CCN2S(=O)(=O)c1ccc(C)cc1 | – | 4.28%
89 | CCOc1ccc(NC(=O)CSc2c3c(nc4ccccc24)CCCC3)cc1 | – | 7.49%
90 | O=C(NNC(=O)c1cc(S(=O)(=O)N2CCCCC2)ccc1Cl)c1ccccc1O | – | 36.2% [at 12.7 µM]
91 | CCCN(CCC)C(=O)C1CCCN(c2ncnc3c2nc2n3CCCCC2)C1 (stereo not drawn) | – | 4.45%
92 | O=C(COc1ccccc1Cl)N1N=C(c2cccs2)CC1c1ccco1 (stereo not drawn) | – | -17.2% [at 12.7 µM]
93 | Cc1ccc(C(=O)CN2C(=O)NC3(CCOc4ccccc43)C2=O)s1 (stereo not drawn) | – | -5.02% [at 2.33 µM]
